About 83,000 compounds went through this panel and 20% of them were active in at least one assay; those are over-represented in the sample as a whole.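 Plates (96-well) were seeded with cells, treated with compound at one concentration, and incubated for 48 hours before percent growth was determined.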 Values without a mark were called inactive. Calls of active or inactive are those of the source. How the source made its calls: active means growth percent below 10; inactive means the rest.
Tested on: SF-295 CNS
Experiment: NCI-60 one-dose screen, 48 h (100 = growth as untreated, 0 = no growth, -100 = all killed)
Conditions: 10 µM unless noted

| Compound | growth |
| --- | --- |
| CCC1CCc2nc3sc(C(=O)Nc4ccccc4F)c(N)c3cc2C1 (stereo not drawn) | 46.6% |
| Cc1nn(-c2ccc(Cl)cc2)c(=O)n1CCOc1ccccc1Cl | 72.3% |
| COc1cc(/C=C2\CCCC3=C2NC(C)=NC3c2cc(OC)c(OC)c(OC)c2)cc(OC)c1OC (stereo not drawn) | -25% (active) |
| c1ccc([P+](CCC[P+](c2ccccc2)(c2ccccc2)c2ccccc2)(c2ccccc2)c2ccccc2)cc1 | 73.4% |
| CC1=C(C#N)C(C)(C)C(C#N)=C(C)N1 | 96.1% |
| COc1cc(C(=O)OCCCCCCCCCCC[P+](c2ccccc2)(c2ccccc2)c2ccccc2)ccc1O | -31.9% (active) |
| Nc1c(C(=O)Nc2ccccc2)sc2nc3c(cc12)CCCCC3 | -4.71% (active) |
| COc1cccc(C2CC(=O)Nc3c2c(C)nn3-c2nc3ccccc3[nH]2)c1OC (stereo not drawn) | 7.64% (active) |
| COc1cc(C(=O)/C=C/c2cc(C(=O)c3cc(OC)c(OC)c(OC)c3)ccc2OC)ccc1N | 9.88% (active) |
| COc1ccc(NC(=O)c2cc3ccccc3nc2Nc2cc(OC)c(OC)c(OC)c2)cc1 | 65.5% |
| O=S(=O)(O)CCl | 102% |
| O=C(CN1CCOCC1)Nc1ccc(-c2nc3ccccc3s2)cc1 | 98.2% |
| COc1cc(/C=C\c2cc(OC)c(OC)c(OC)c2)cc(N/C=C\C(=O)c2c[nH]c3ccccc23)c1OC | 55.8% |
| CC(C)C[C@H](NC(=O)[C@@H](Cc1ccccc1)n1ccc(Nc2ccccc2)cc1=O)B(O)O | -20.6% (active) |
| Cc1ccc2c(c1)C(=O)C(c1c(-c3[nH]c(=O)c4ccc(C)cc4c3O)c(O)c3ccccc3c1O)=NC2=O | 49.9% |
| C=CCn1c(C)nc2ccc(Nc3nc(Nc4ccc(F)cc4)nc4ccccc34)cc21 | 31.4% |
| COc1ccccc1CNCCCN1C(=O)c2ccc3c4c(ccc(c24)C1=O)C(=O)N(CCCNCCCCNCCCCN)C3=O | 2.29% (active) |
| COc1ccc2c(c1)C(=O)/C(=C/c1ccc(O)cc1)O2 | 98.1% |
| COc1ccc(-c2cn[nH]c2-c2cc(OC)c3c(c2)OCO3)cc1 | -10.4% (active) |

| Compound | growth |
| --- | --- |
| CCCCCCCCCCCCNC(=S)N/N=C/c1ccc(Cl)c(Cl)c1 | 98.3% |
| O=C1Nc2ccc(Br)cc2C1=N/C=c1\[nH]c(=O)/c(=C/c2ccc(Cl)cc2)s1 | 96.5% |
| O=C(CNc1c(Cl)cccc1Cl)Nc1ccc(-c2nc3ccccc3s2)cc1 | 97.4% |
| CCn1c(=O)c2c(=O)c3c4c(oc3oc2c2ccccc21)C(=O)c1ccccc1C4=O | 95.1% |
| CN1CCN(c2ccc3cc(-c4nc5ccccc5[nH]4)c(=O)oc3c2)CC1 | 104% |
| COc1ccc(OC)c(C(=O)c2oc3ccc(Br)cc3c2N)c1 | -35.1% (active) |
| Cc1ccc(Cn2c(-c3nonc3N)nc3ccccc32)cc1 | 82.3% |
| Cc1ccc(S(=O)(=O)NCCCNc2nccc(-c3c(-c4ccccc4)nc4sccn34)n2)cc1 | 65.2% |
| COC1=CC(c2ccc[nH]2)=N/C1=C\c1[nH]c(C)c(C(=O)CCCCC(=O)Oc2ccc3c(c2)CCC2C3CC[C@]3(C)[C@@H](O)CC[C@@H]23)c1C (stereo partly drawn) | 80.8% |
| Cc1cccc(NC(=O)c2sc3nc4c(cc3c2N)CCC4)c1C | 4.77% (active) |
| Nc1c(C(=O)Nc2c(Cl)cccc2Cl)sc2nc3c(cc12)CCCCC3 | 54.4% |
| COc1cc(OC)c(C(=O)/C=C/c2ccc(C(F)(F)F)cc2)c(OC)c1 | 69.9% |
| Cn1c(-c2nonc2NC(=O)c2ccc(F)cc2)nc2ccccc21 | 98.5% |
| CCOC(=O)C1=C(CSC(=S)N(C2CCCCC2)C2CCCCC2)N(C)C(=O)NC1c1ccccc1 (stereo not drawn) | 39.9% |
| COC12CC(=O)C(C(C)=O)=C(O)C1(C)c1c(O)c(C)c(O)c(C(C)=O)c1O2 (stereo not drawn) | 13.3% |
| COc1ccc(C2=CC(c3ccc(Oc4ccnc5cc(Cl)ccc45)c(OC)c3)c3c(nc(OC)[nH]c3=O)N2)cc1 (stereo not drawn) | 96.5% |
| COc1ccc(Cn2cc(COc3cc(/C=C/C(=O)c4cc(OC)c(OC)c(OC)c4)ccc3OC)nn2)cc1 | 32.2% |
| O=C(Nc1ccc(OCc2nnc(-c3ccc(Cl)cc3)o2)c(F)c1)Nc1ccc(Cl)c(Cl)c1 | 62.5% |
| O=C(CNc1ccc(Cl)cc1)Nc1ccc(-c2nc3ccccc3s2)cc1 | 94.6% |

From PubChem BioAssay (NCI)
